# About 410 targets per protein were measured; listed, in parts, are those with the strongest signals and a random draw of the rest.
# Tests used:
# Test in all cases: glycan array binding signal (z-score within array); higher = stronger binding
# Conditions in all cases: glycan notation: IUPAC condensed, linker removed
# [1] = molecular target: Gal3S(b1-4)[Fuc(a1-3)]GlcNAc6S
# Procedure, shortened: (§1)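 Glycan array binding is given as a within-array Z-score, which can be read as non-binding when negative. The arrays, 3228 of them, came from the Consortium for Functional Glycomics database and were retained only where the protein sequence was available. Z-scores were averaged across arrays of the same protein sequence at different concentrations or buffers and across linkers.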
# [2] = molecular target: GlcNAc(a1-3)Gal(b1-4)GlcNAc
# Procedure, shortened: as §1
# [3] = molecular target: GlcNAc(a1-4)Gal(b1-3)GlcNAc
# Procedure, shortened: as §1
# [4] = molecular target: GlcNAc(b1-3)Gal(b1-4)GlcNAc(b1-6)[GlcNAc(b1-3)]Gal(b1-4)GlcNAc
# Procedure, shortened: as §1
# [5] = molecular target: Man(a1-2)Man(a1-2)Man(a1-3)Man
# Procedure, shortened: as §1
# [6] = molecular target: Neu5Ac(a2-3)Gal(b1-3)GlcNAc
# Procedure, shortened: as §1
# [7] = molecular target: Neu5Ac(a2-3)Gal(b1-4)GlcNAc(b1-3)Gal(b1-3)GlcNAc
# Procedure, shortened: as §1
# [8] = molecular target: Neu5Ac(a2-3)Gal(b1-4)[Fuc(a1-3)]GlcNAc
# Procedure, shortened: as §1
# [9] = molecular target: Neu5Ac(a2-6)Gal(b1-4)GlcNAc(b1-2)Man(a1-3)[GlcNAc(b1-2)Man(a1-6)]Man(b1-4)GlcNAc(b1-4)GlcNAc
# Procedure, shortened: as §1
# [10] = molecular target: Neu5Ac(a2-6)Gal(b1-4)GlcNAc(b1-3)Gal(b1-3)GlcNAc
# Procedure, shortened: as §1
# [11] = molecular target: Neu5Ac(a2-8)Neu5Ac(a2-3)[GalNAc(b1-4)]Gal(b1-4)Glc
# Procedure, shortened: as §1
# [12] = molecular target: Neu5Ac9Ac(a2-3)Gal(b1-4)GlcNAc
# Procedure, shortened: as §1
# [13] = molecular target: Neu5Ac9Ac(a2-6)Gal(b1-4)GlcNAc
# Procedure, shortened: as §1
# [14] = molecular target: Neu5Gc(a2-3)Gal(b1-4)GlcNAc(b1-3)Gal(b1-4)GlcNAc(b1-2)Man(a1-3)[Neu5Gc(a2-3)Gal(b1-4)GlcNAc(b1-3)Gal(b1-4)GlcNAc(b1-2)Man(a1-6)]Man(b1-4)GlcNAc(b1-4)GlcNAc
# Procedure, shortened: as §1
binder,measurement,setting,value
Epa10 (protein) MNEKIFRYLTLLFLFELARSLPVEDKLNIKKVFEKRAVDFTPFAHYPRPEGCSSPPNSVSVGLHMNLYNYPYLYVKPSTKGMFTNDTNSDADGETDGDSAGGIEGRAGQCWNPEYQDPNFPRFGYKQYGEFGASDNVNGDISWDHNEFTEGCKPVLAALPPGYNYPDEITFSNFTMVLSGYFKPKTSGVYKFELKADDFILFNFGAKNAFECCNREESIDNFGPYVAYAMWPNQADQELEVYLFEDSYYPLRLFYNNRDYHSKFKIGFYPPGQTTITFDFDGYLFMLDDTGNECRDSIRYRTVCDDKVVDDTTYSTRYSTSMVPGGGSDVITIYYIRMKCEEEDCLGQWDPINNVCYSPDDCADDGGYWNGQMCDQSCKLEGGIVNPDTGDCDKSCIESGGFLDENGNCDTTCRDDGGMLVEGQCDYQCKEAGGILVGDHCDTTCVDSGGKLNEDGTCDHSCRDQGGQLDENGECDTSCKDSGGMLIEGECDTSCKDEGGQLDDNNECINHCKDQGGIIDENGNCDTSCKDSGGKLDESGACDTSCRDDGGIIDENGNCNTTCRDDGGIIVGDHCDTSCRDAGGILIEDHCDTTCRDSGGKLNEDGTCDHSCRDQGGQLDENGKCDYSCKNGGGKLDEDGNCDMSCKENGGKLDENGDCDLSCKEDGGKLDGNGDCDYSCKEEGGVIDESGNCNTTCKDSGGQIIDGECNYGCIEVGGVVIDGECDTSCIDSGGILDGDGNCDRSCIESGGVLEDGACNTTCRDSGGQLNVDGTCDTSCRDDGGMLVEGQCDYQCKEAGGILEDGECVFPPTSSSTSETSSTTDQSSLQSDDSSMESSSTPMDSSTIESSSSEIITSESESESVPIASSSSEVMTSESESESIPILTSSSEIPIASSSSEIPVASSSSEIIIPESESESVPVASSSSEIPIASSSSEIPVASSSSEIPVASSSSEIIIPESESESIPIESTSSEAVSSRSESDSSYPTPTPTTTTITTWPNPIQPTTSNSSPIVSSSTETPGIAESSSRISDLESSRRTSILGDDRTRTRTTITSTITEDGQIITITTTVTGFVPEPTGETEGNGSDDENPENPIENNTDENEFLDPEFTDDIPDDPAGPEDNGNGPVNPEQGNDNDPVNLEDSGNNGAVNPEQAPVNDEDNGGNDPVNPEQDNNNGPANPGQDSTNGSGNSDQIDNNPPTPEENAGDGNSNGNDPADPSRRTSILGDERTRASPGGTSQPTGANGNVNGNSPGANVNGGGTGNSNNNNNNNNNNNNGNAPNGGDGSNGDANQGPSRRTSLLGDERTRAGQAAPTGGSSPDNGIAGDTSNNGGAIVSQQVDDGGAGSPRRTSILGDVRSRTTLNGEVLNFEGSGVRRAVAGNLALPLMMVGLVFNL,glycan array binding signal (z-score),[1],-0.35
same,glycan array binding signal (z-score),[2],-0.222
same,glycan array binding signal (z-score),[3],-0.238
same,glycan array binding signal (z-score),[4],-0.312
same,glycan array binding signal (z-score),[5],-0.264
same,glycan array binding signal (z-score),[6],-0.234
same,glycan array binding signal (z-score),[7],-0.284
same,glycan array binding signal (z-score),[8],-0.278
same,glycan array binding signal (z-score),[9],-0.287
same,glycan array binding signal (z-score),[10],-0.258
same,glycan array binding signal (z-score),[11],-0.27
same,glycan array binding signal (z-score),[12],-0.271
same,glycan array binding signal (z-score),[13],-0.297
same,glycan array binding signal (z-score),[14],-0.292

# From the supplement of paper PMC8728848
